Measurements: PubChem BioAssay AID1159580 (chemical genetic matrix, 2015)
The campaign covered roughly 5,500 compounds. About 2,000 (36%) were called active. About 18% were inconclusive and are not listed. Cut-off read from the data, not from the text of the source: active = normalized growth mostly below about 0.91 (no sharp cut-off); inconclusive = no clear call, values can overlap the other calls; inactive = mostly above about 0.92. The list shows a part of the results.

Experiment: chemical genetic growth profiling, strain panel (AID 1159580);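 note: tested at 20 µM; growth read once vehicle control cultures reached saturation at 30 °C; 1 = growth at the plate median or of vehicle wells; lower values mean less growth of the strain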
Conditions: growth OD

Measured: normalized growth

NC(=NCCC[C@H](N)C(=O)O)N[N+](=O)[O-]
inactive: S. cerevisiae deletion strains, locus YJL187C, strain SWE1 (second series), active compounds read low 0.983 | S. cerevisiae deletion strains, locus YJR043C, strain POL32, active compounds read low 0.995 | S. cerevisiae deletion strains, locus YKL009W, strain mrt4, active compounds read low 1 | S. cerevisiae deletion strains, locus YKL068W, active compounds read low 0.997 | S. cerevisiae deletion strains, locus YKL085W, strain MDH1 (second series), active compounds read low 0.982 | S. cerevisiae deletion strains, locus YKL085W, strain MDH1, active compounds read low 0.982 | S. cerevisiae deletion strains, locus YKL160W, strain elf1, active compounds read low 1.01 | S. cerevisiae deletion strains, locus YKL190W, strain CNB1, active compounds read low 0.99 | S. cerevisiae deletion strains, locus YKR001C, strain vps1, active compounds read low 0.98 | S. cerevisiae deletion strains, locus YKR026C, strain gcn3, active compounds read low 1.01 | S. cerevisiae deletion strains, locus YKR091W, strain srl3, active compounds read low 1.02 | S. cerevisiae deletion strains, locus YLL001W, strain dnm1, active compounds read low 1.02 | S. cerevisiae deletion strains, locus YLL026W, active compounds read low 1.02 | S. cerevisiae deletion strains, locus YLL041C, strain sdh2, active compounds read low 1.02 | S. cerevisiae deletion strains, locus YLR027C, strain aat2, active compounds read low 1.03 | S. cerevisiae deletion strains, locus YLR039C, strain RIC1, active compounds read low 0.971 | S. cerevisiae deletion strains, locus YLR058C, strain SHM2, active compounds read low 1.01 | S. cerevisiae deletion strains, locus YLR102C, strain apc9, active compounds read low 1.01 | S. cerevisiae deletion strains, locus YLR221C, strain rsa3, active compounds read low 0.985 | S. cerevisiae deletion strains, locus YLR258W, strain gsy2, active compounds read low 1.02 | S. cerevisiae deletion strains, locus YLR262C, strain YPT6 (second series), active compounds read low 1.04 | S. cerevisiae deletion strains, locus YLR262C, strain YPT6, active compounds read low 1.06 | S. cerevisiae deletion strains, locus YLR268W, strain sec22, active compounds read low 1 | S. cerevisiae deletion strains, locus YLR320W, strain mms22, active compounds read low 1.03 | S. cerevisiae deletion strains, locus YLR330W, strain CHS5, active compounds read low 1.01 | S. cerevisiae deletion strains, locus YLR342W, strain FKS1 (second series), active compounds read low 1.03 | S. cerevisiae deletion strains, locus YLR342W, strain FKS1, active compounds read low 1.02 | S. cerevisiae deletion strains, locus YLR357W, strain rsc2, active compounds read low 1.06 | S. cerevisiae deletion strains, locus YLR370C, strain arc18, active compounds read low 1.02 | S. cerevisiae deletion strains, locus YLR371W, strain rom2, active compounds read low 0.997 | S. cerevisiae deletion strains, locus YLR384C, strain iki3, active compounds read low 1.03 | S. cerevisiae deletion strains, locus YLR418C, strain cdc73, active compounds read low 1.04 | S. cerevisiae deletion strains, locus YML016C, strain PPZ1, active compounds read low 1 | S. cerevisiae deletion strains, locus YML032C, strain rad52, active compounds read low 0.989 | S. cerevisiae deletion strains, locus YML120C, strain ndi1, active compounds read low 1.02 | S. cerevisiae deletion strains, locus YML124C, strain tub3, active compounds read low 1 | S. cerevisiae deletion strains, locus YMR058W, strain fet3, active compounds read low 1.04 | S. cerevisiae deletion strains, locus YMR078C, strain ctf18, active compounds read low 0.997 | S. cerevisiae deletion strains, locus YMR125W, strain sto1, active compounds read low 1.01 | S. cerevisiae deletion strains, locus YMR129W, active compounds read low 1.02 | S. cerevisiae deletion strains, locus YMR205C, strain PFK2, active compounds read low 1.03 | S. cerevisiae deletion strains, locus YMR223W, strain ubp8, active compounds read low 1.05 | S. cerevisiae deletion strains, locus YMR231W, strain pep5, active compounds read low 1.01 | S. cerevisiae deletion strains, locus YMR307W, strain GAS1, active compounds read low 0.982 | S. cerevisiae deletion strains, locus YNL067W, strain RPL9B, active compounds read low 0.973 | S. cerevisiae deletion strains, locus YNL071W, strain lat1, active compounds read low 1.01 | S. cerevisiae deletion strains, locus YNL128W, strain TEP1, active compounds read low 1.01 | S. cerevisiae deletion strains, locus YNL153C, strain GIM3, active compounds read low 0.975 | S. cerevisiae deletion strains, locus YNL209W, strain ssb2, active compounds read low 1.03 | S. cerevisiae deletion strains, locus YNL233W, strain BNI4, active compounds read low 0.968 | S. cerevisiae deletion strains, locus YNL248C, strain rpa49, active compounds read low 1.01 | S. cerevisiae deletion strains, locus YNL271C, strain bni1, active compounds read low 1.01 | S. cerevisiae deletion strains, locus YNL298W, strain CLA4, active compounds read low 1.01 | S. cerevisiae deletion strains, locus YNL307C, strain MCK1, active compounds read low 1.01 | S. cerevisiae deletion strains, locus YNL322C, strain KRE1 (second series), active compounds read low 1.03 | S. cerevisiae deletion strains, locus YNL322C, strain KRE1, active compounds read low 0.994 | S. cerevisiae deletion strains, locus YNR049C, strain mso1, active compounds read low 1.02 | S. cerevisiae deletion strains, locus YNR052C, strain pop2, active compounds read low 1.01 | S. cerevisiae deletion strains, locus YOL006C, strain TOP1, active compounds read low 0.974 | S. cerevisiae deletion strains, locus YOL012C, strain htz1 2.01 | S. cerevisiae deletion strains, locus YOL147C, strain pex11, active compounds read low 1 | S. cerevisiae deletion strains, locus YOR001W, strain rrp6, active compounds read low 1.04 | S. cerevisiae deletion strains, locus YOR061W, strain CKA2, active compounds read low 1 | S. cerevisiae deletion strains, locus YOR069W, strain VPS5, active compounds read low 1.01 | S. cerevisiae deletion strains, locus YOR070C, strain gyp1, active compounds read low 1.02 | S. cerevisiae deletion strains, locus YOR080W, strain dia2, active compounds read low 1.02 | S. cerevisiae deletion strains, locus YOR083W, strain WHI5, active compounds read low 1.03 | S. cerevisiae deletion strains, locus YOR106W, strain vam3, active compounds read low 1.05 | S. cerevisiae deletion strains, locus YOR136W, strain idh2, active compounds read low 0.997 | S. cerevisiae deletion strains, locus YOR144C, strain elg1, active compounds read low 1 | S. cerevisiae deletion strains, locus YOR184W, strain ser1, active compounds read low 1.02 | S. cerevisiae deletion strains, locus YOR265W, strain rbl2, active compounds read low 1.02 | S. cerevisiae deletion strains, locus YOR270C, strain vph1, active compounds read low 1.04 | S. cerevisiae deletion strains, locus YOR290C, strain snf2, active compounds read low 1.02 | S. cerevisiae deletion strains, locus YOR316C, strain cot1, active compounds read low 1.01 | S. cerevisiae deletion strains, locus YPL051W, strain arl3, active compounds read low 1.02 | S. cerevisiae deletion strains, locus YPL055C, strain LGE1, active compounds read low 0.95 | S. cerevisiae deletion strains, locus YPL078C, strain atp4, active compounds read low 1.03 | S. cerevisiae deletion strains, locus YPL106C, strain sse1, active compounds read low 1.04 | S. cerevisiae deletion strains, locus YPL240C, strain hsp82, active compounds read low 1.01 | S. cerevisiae deletion strains, locus YPL241C, strain CIN2, active compounds read low 1 | S. cerevisiae deletion strains, locus YPR119W, strain clb2, active compounds read low 0.997 | S. cerevisiae deletion strains, locus YPR141C, strain kar3, active compounds read low 0.998 | S. cerevisiae deletion strains, locus YPR163C, strain tif3, active compounds read low 0.997 | S. cerevisiae deletion strains, locus YPR167C, strain met16, active compounds read low 0.999 | S. cerevisiae deletion strains, strain wtn01, active compounds read low 1 | S. cerevisiae strains, strain wild type, active compounds read low 1
